High-throughput results (PubChem)
An excerpt weighted towards active compounds, which were near 3.2% of everything screened.
Nrf2 activator = qHTS of Nrf2 Activators | AREc32 ARE-luciferase reporter (MCF7-derived line), luminescence, 24 h | Potency, µM (highest dose often 46.1 µM), without a hit: at the highest dose activation, hits mostly activators | actives 0.31% (n = 410,000); further: potency means the concentration at half of the fitted maximal effect; % of control where 0% means no effect; nearly all actives have a fitted effect of over 65% in size
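ARE activation measured as luciferase luminescence (Steady-Glo, 30 min RT) in AREc32_Fluc cells after 24 hr compound exposure at 37 deg C, 5% CO2; cells seeded overnight at 1000/well in OPTI-MEM, 5% FBS.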
IL2 activator = qHTS of IL-2 Activators. IL-2 activation reporter assay, cell-based qHTS; stimulated with anti-CD3/CD4/CD28 beads; in transgenic mouse T cells. activation, % (series mostly up to about 46 µM). actives 0.065% (n = 360,000); in the data active means activation above about 50%; inconclusive means mostly about 30% to 49%; further: 0% is about no effect
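EGFP and DsRed fluorescence is measured by plate cytometry in unstimulated transgenic mouse T cells exposed to compound for 60 minutes, then stimulated 18 hours at 37 degrees C with anti-CD3/anti-CD4 beads plus anti-CD28.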
A549 viability = Nrf2 qHTS screen for inhibitors: counterscreen for cytotoxicity. A549 ARE-Fluc cells, CellTiter-Fluor viability, 18-24 h. Potency, µM (series often up to 46 µM), for inactives: top-dose activity change, negative = cytotoxicity, actives largely listed as inhibitors. actives 0.16% (n = 390,000); further: potency means the concentration at half of the fitted maximal effect; on the % scale 0 is the no-effect control and ±100 the full control effect
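A549 ARE_Fluc cells in 5% FBS OPTI-MEM were exposed to compounds in concentration-response for 18-24 h at 37 deg C. Viability was read by CellTiter-Fluor fluorescence (Ex 405/Em 525) after 30 min, before the luciferase read.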
BRCA1 expr up = qHTS Assay to Identify Small Molecule Activators of BRCA1 Expression. AID 624202, 2012. MCF7-BRCA1-FFLuc reporter, luminescence, 48 h; response scale: scaled: vehicle 0%, 10 µM genistein 100%. Potency, µM (titrated, usually from 46.1 µM), for inactives: at the top dose activation, actives largely listed as activators. actives 1.1% (n = 380,000); further: potency means the concentration at half of the fitted maximal effect; nearly all actives have a fitted effect of over 80% in size
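Using MCF7 cells harboring a BRCA1 firefly luciferase reporter, plated 2 h before compound pinning, the screen measured luminescence after 48 h incubation. Responses were normalized to DMSO and 10 microM genistein, then fitted for concentration-effect.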
p53 reactivator = qHTS assay for re-activators of p53 using a Luc reporter. Potency, µM (titrated, usually from 92.2 µM), for the others: at the highest dose activity change, positive = activation, most hits filed as activators. AID 504706, 2011. actives 0.063% (n = 320,000). H1299 p53-A138V BP100-luciferase reporter, luminescence, 24 h; further: potency means the concentration at half of the fitted maximal effect; % of control where 0% means no effect; nearly all actives have a fitted effect of over 45% in size
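H1299 (p53-null), stable ts p53-A138V + BP100-Luc; 1000 cells/well, Opti-MEM/10% FBS; cpd 4 pt, 1:5; 24 h, 37 deg C, 5% CO2; detection reagent 10 min RT; luminescence.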
Nrf2 block = Nrf2 qHTS screen for inhibitors | A549 ARE-Fluc reporter, luciferase luminescence, 18-24 h | Potency, µM (top dose mostly 46 µM), for inactives: top-dose activity change, negative = inhibition, actives largely listed as inhibitors | actives 2.1% (n = 360,000); further: potency means the concentration at half of the fitted maximal effect; on the % scale 0 is the no-effect control and ±100 the full control effect; nearly all actives have a fitted effect of over 60% in size
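Nrf2 function is reported as luminescence of an ARE-controlled luciferase in A549 cells. Compounds were tested at several concentrations, and a CellTiter-Fluor read on the same wells flagged cytotoxicity.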
* marks the source's active call; other numbers are inactive results; ? = inconclusive; . = no result shown. Unless noted, the call rests on the fitted dose curve; in most records, active means well fitted curve in the direction sought with a large enough effect; inconclusive means small, poorly fitted or top-dose-only effect, or another doubt; inactive means no such curve, though single readings can be large; an effect the other way counts as inactive or inconclusive.

SMILES	Nrf2 activator	IL2 activator	A549 viability	BRCA1 expr up	p53 reactivator	Nrf2 block
NNC(=O)c1oc2nc(-c3ccc(Cl)cc3)cc(-c3ccccc3)c2c1N	0%	0	20%	-72%	-1%	10µM*
COc1cccc(C2C(C(=O)Nc3nc4ccccc4s3)=C(C)NC3=C2C(=O)CC(C)(C)C3)c1OC (stereo unspecified)	-1%	0	-15%	-44%	4%	16µM*
COc1cccc(CNC(=O)CN(c2ccc(C(C)C)cc2)S(=O)(=O)c2c(C)n[nH]c2C)c1	1%	.	1%	-36%	.	?
Clc1ccc(CN(CCCNc2ncnc(NCCCc3cnc[nH]3)n2)c2ccc(Br)cn2)cc1Cl	.	.	-17%	.	.	?
COc1ccc(CCNC(=O)CCc2c(C)nc3cc(-c4ccccc4OC)nn3c2C)c(OC)c1	0%	.	-3%	-21%	.	23µM*
Cc1cccc(NC(=O)Nc2nnc(N3CCCCC3C)s2)c1C (stereo unspecified)	-1%	-1	-2%	-4%	3%	14%
O=C(Nc1ccc(Cl)cc1)c1ccc(CN2CCc3ccccc3C2)cc1	5%	0	-9%	64%	?	?
COc1ccc(-n2c(=S)[nH]c3cc(C(=O)Nc4ccc(F)cc4)ccc3c2=O)c(OC)c1	4%	0	1%	-26%	-1%	21µM*
COc1cccc(-n2c(SCc3ccccn3)nc3c(c2=O)SCC3)c1	0%	-6	-12%	0%	-3%	1.8µM*
CCOc1cc(CNc2ccc(N(C)C)cc2)cc(Br)c1OCC(=O)NC(C)(C)C	5%	0	?	-41%	19%	?
Cc1ccc(O)c(NC(=O)c2onc(C)c2Cl)c1	8.9µM*	1	5%	-42%	21%	4%
O=C(Cn1cnc2c(nc3n2CCCCC3)c1=O)Nc1ccc(F)cc1	0%	.	-5%	.	.	24%
CNC(=O)CSc1nnnn1-c1cc(C)ccc1C	0%	0	0%	-6%	-6%	-5%
COc1ccc(OC)c(CCNC(=O)c2cnn(-c3ccccc3)c2-n2cccc2)c1	4%	.	-12%	-42%	.	?
CCCc1nnc(NC(=O)CCC(=O)N2CCN(Cc3ccc(Cl)cc3)CC2)s1	0%	-2	-1%	-4%	2%	15µM*
COc1ccc(C2Nc3ccccc3C(=O)N2Cc2cccc(Cl)c2)cc1COc1ccc(NC(C)=O)cc1 (stereo unspecified)	.	.	-16%	.	.	23µM*
COc1ccc(/C=C/c2nnc(NC(=O)COc3cccc(C)c3)s2)cc1	4%	-2	0%	4.5µM*	-2%	?
Cn1c(=O)cc(OCCCC(=O)NCc2ccccn2)c2ccccc21	5%	-2	.	-15%	-2%	-17%
Cc1ccc(S(=O)(=O)N(C)CCCC(=O)Nc2ccc(F)cc2)cc1	2%	-1	-2%	39%	-1%	-20%
Cc1cc(N2CCCCC2)nc(SCC(=O)c2ccccc2)n1	5%	-2	-3%	10µM*	?	20%
CCOCc1nnc(NC(=O)c2ccc(OC)cc2)s1	4%	2	-4%	13µM*	?	4%
CC(O)CNc1ncnc2nc[nH]c12 (stereo unspecified)	-1%	0	-8%	4%	2%	?
CCOc1cccc2cc(C(=O)N3CC(C)OC(C)C3)c(=O)oc12 (stereo unspecified)	-1%	0	2%	1%	.	3%
COC(=O)Cc1c(C)c2cc3c(c(C)c2oc1=O)OCN(CCc1ccc(OC)cc1)C3	0%	.	?	.	.	10%
COc1ccc(NC(=O)/C(Cl)=C(/Cl)S(=O)Cc2ccccc2)cn1 (stereo unspecified)	-2%	-5	21µM*	-85%	-15%	-117%
SMILES	Nrf2 activator	IL2 activator	A549 viability	BRCA1 expr up	p53 reactivator	Nrf2 block
CC(C)(C)c1cc(CCC(=O)NCCc2ccccn2)cc(C(C)(C)C)c1O	0%	0	-3%	1%	3%	-18%
O=C(Nc1ccc(NC(=O)C2CC2)cn1)c1ccccc1Cl	0%	1	-4%	13µM*	?	?
CCOC(=O)c1[nH]nc(-c2c(O)cc(C)cc2O)c1-c1csc(C)n1	0%	0	0%	4%	-1%	9%
CCCSc1nc2c(cnn2-c2ccc(C)cc2)c(=O)[nH]1	1%	-1	-22%	-1%	3%	18µM*
C#CC[N+]1(CC#Cc2ccccc2)CCCCC1	-1%	0	-3%	-3%	-1%	-14%
O=C(CCC(=O)N1CC2CCCN2c2ccccc21)NCc1ccccc1 (stereo unspecified)	-1%	.	-1%	.	.	-14%
COC(=O)c1cc(NC(=O)c2cccc(C(F)(F)F)c2)c(=O)oc1C/C=N/OCc1cccc(Cl)c1Cl	13µM*	6	-1%	-28%	-2%	-10%
CCCC(O)(c1ccc(OC)cc1)C(CN1CCOCC1)c1ccc(Cl)cc1 (stereo unspecified)	0%	-1	-14%	-36%	-3%	-15%
CC12CCC(C(=O)N3CCN(C(c4ccccc4)c4ccccc4)CC3)(OC1=O)C2(C)C (stereo unspecified)	-1%	-2	-19%	-42%	-5%	23µM*
CCN(CC)c1ccc(NC(=O)C2CCCN(S(=O)(=O)c3cnc[nH]3)C2)c(C)c1 (stereo unspecified)	-1%	-1	1%	36%	10%	23µM*
C/C(=N\NC(=O)c1ccccc1)c1ccc(N2CCCCC2)cc1	0%	-2	-3%	11µM*	30%	?
COc1ccc(C)cc1S(=O)(=O)N1CCCC(C(=O)N2CCN(c3ccccc3)CC2)C1 (stereo unspecified)	-1%	-3	1%	-31%	-5%	26µM*
Cc1cc(C)n2ncc(C(=O)NC(C)C)c2n1	.	.	12%	.	.	-4%
CC1(C)CC(=O)c2cnc(N3CCN(c4ccccc4)CC3)nc2C1	0%	-1	-7%	-5%	2%	-18%
CCOC(=O)Cn1c(=O)cc(C)c2c(C)nn(-c3cccc(F)c3)c21	-1%	.	3%	.	.	23%
COc1ccc(C(=O)Nc2cccc(-c3cnc4ccccc4n3)c2)cc1	0%	-1	-11%	4µM*	25%	1%
CN(C)c1ccc(C(=O)OCc2ccccc2)cc1	0%	0	2%	?	?	?
N#Cc1ccc(C(=O)N(Cc2ccco2)Cc2cccs2)cc1	.	.	-3%	2%	.	-10%
Cc1cc(C(=O)CSc2ccc3c(c2)OCCO3)c(C)n1C1CC1	4%	-4	7%	11µM*	?	?
CC(C)(C)c1ccc(C(=O)Nc2ccc(CC(=O)O)cc2)o1	-2%	-3	1%	-88%	-10%	3.7µM*
